Rows were chosen to be rich in hits. Some 4.2% of all compounds tested hit in one or more screens of this group.
RecA intein inh = inhibitors of M. tuberculosis RecA intein splicing | P9WHJ3 | cell-free RecA intein splicing, fluorescence | inhibition, % (no concentration beside the values) | actives 0.75% (n = 290,000); in the data active = inhibition above about 30%;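 also: 0% = vehicle wells and 100% = reference inhibitor control wells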
FBA Mtb inh = inhibitors of M. tuberculosis fructose-bisphosphate aldolase; purified M. tuberculosis FBA, fluorescence read-out; actives 2.3% (n = 360,000); inhibition, % at 1 µM; P9WQA3; AID 588726; in the data active = inhibition above about 27%;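 also: 0% = vehicle and 100% = reference inhibitor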
Target sequence (P9WQA3 whole entry, looked up): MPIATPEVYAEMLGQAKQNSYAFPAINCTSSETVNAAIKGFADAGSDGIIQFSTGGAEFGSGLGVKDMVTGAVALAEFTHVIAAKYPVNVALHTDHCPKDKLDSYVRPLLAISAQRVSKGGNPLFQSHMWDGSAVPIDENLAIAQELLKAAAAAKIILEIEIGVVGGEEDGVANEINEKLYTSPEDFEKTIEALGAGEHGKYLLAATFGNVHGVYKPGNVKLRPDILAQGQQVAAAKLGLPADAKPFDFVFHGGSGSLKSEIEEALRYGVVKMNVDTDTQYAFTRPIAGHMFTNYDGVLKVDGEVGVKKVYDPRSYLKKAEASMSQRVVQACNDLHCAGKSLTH
GDH-TPI counter = counter-screen for M. tuberculosis FBA inhibitors: GDH-TPI coupled enzymes; inhibition, % at 4.8 µM; GDH-TPI coupled enzyme counterscreen, NADH absorbance; actives 1.2% (n = 360,000);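 also: 0% = DMSO wells and 100% = wells lacking the enzyme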
CCHFV vOTU inh = blocks the CCHF virus ovarian tumor domain protease | AID 651958 | actives 0.55% (n = 370,000) | inhibition, % at 11.5 µM | CCHFV vOTU protease, Pep-AMC fluorescence; also: 0% = vehicle wells with enzyme and 100% = no enzyme wells
Mtb bLac sens = beta-lactam sensitization of Mtb H37Rv | AID 434955 | inhibition, % at 25 µM | actives 0.27% (n = 330,000) | M. tuberculosis H37Rv growth with meropenem, percent inhibition; call rule not given here;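 also: growth measured after seven days incubation then overnight dye step; 0% = bacteria only wells and 100% = bacteria with antibiotic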
* hit, by the source's call; i = inactive; ? = inconclusive; nt = not tested or not shown; + = active, no number. Rule as the data show it, unless noted: active = inhibition above about 30%; inactive = the rest.

SMILES | RecA intein inh | FBA Mtb inh | GDH-TPI counter | CCHFV vOTU inh | Mtb bLac sens
Cc1cc(=O)oc2cc3c(cc12)CCCN3 | i | + | 17 | -363 | -4
CC1(C)OCC(C2CC(c3ccccc3)NS(=O)(=O)O2)O1 (configuration not stated) | -1 | -3 | 0 | 6 | 0
COc1ccc(/C=N/NC(=O)c2ccc(NS(=O)(=O)c3cccs3)cc2)cc1 | nt | 0 | 51* | 5 | -1
FC(F)(F)c1cnc(N/N=C/c2ccncc2)c(Cl)c1 | 0 | 0 | 57* | 11 | -3
COCCNc1cc(C)c(C#N)c2nc3ccccc3n12 | 4 | 193* | 10 | -163 | 3
CC(=O)Nc1ccc(S(=O)(=O)NNC(=O)c2cc3c4ccccc4n(C)c3s2)cc1 | 5 | 3 | 11 | 9 | 0
Cc1ccc(Cl)cc1-c1ccc(C=Nc2ccc(N3CCOCC3)cc2)o1 | -1 | 1 | 33* | 18 | 4
CC(NC(=O)OC(C)(C)C)C(=O)Oc1ccc2ccc(=O)oc2c1 (configuration not stated) | nt | + | 5 | -250 | 1
Cc1ccccc1Oc1nc2c(C)cccn2c(=O)c1/C=C(\C#N)C(=O)NC1CCS(=O)(=O)C1 (configuration not stated) | -19 | 34* | 10 | -60 | -8
Cc1nn(C)c(C(=O)Nc2cccc(Nc3ccccc3)c2)c1[N+](=O)[O-] | nt | -2 | 4 | 1 | ?
NC(=O)[C@@H]1CCCNc2c(I)cc([N+](=O)[O-])cc2C(=O)N[C@@H](CCC(=O)O)C(=O)N[C@@H](CO)C(=O)N1 | nt | 0 | 35* | nt | -4
COc1ccc(/C=C2\SC(=Nc3ccccc3Cl)NC2=O)c(OC)c1 | nt | -5 | 17 | 5 | nt
Cc1nc(Nc2ccc3c(c2)OCCO3)c2oc3ccccc3c2n1 | -1 | 3 | 13 | 6 | 29
CCC(CC)COC(=O)C1=C(C)NC(=O)NC1c1ccc(N(C)C)cc1 (configuration not stated) | -2 | 184* | -2 | 18 | 1
CCOC(=O)c1c(-c2ccccc2)c[nH]c1C | nt | 4 | 7 | 9 | nt
CC(C)CNC(=O)OCc1cn(Cc2ccc(C(F)(F)F)cc2)nn1 | nt | nt | nt | -2 | nt
O=C(NNC(=S)Nc1ccccc1Cl)c1ccncc1 | -1 | -3 | 34* | -1 | 97
O=C(CC1CCCC1)N[C@H](C(=O)N1CCC[C@H]1C(=O)NCc1ccccc1)c1ccccc1 | nt | nt | nt | -11 | nt
CC(=O)Oc1ccc2c(c1)C(=O)c1ccccc1CO2 | 9 | 4 | 0 | 13 | 21
O=C(C1CCCN(S(=O)(=O)c2ccccc2F)C1)N1CCN(Cc2ccccc2)CC1 (configuration not stated) | nt | nt | nt | -1 | nt
CCC(C)NC(=O)C1CCC(CNS(=O)(=O)c2ccc3c(c2)N(C(C)=O)CCO3)CC1 (configuration not stated) | -1 | 0 | -6 | 0 | 2
O=C(OCn1ncc(Br)c(Br)c1=O)c1c(F)cccc1F | 53* | nt | nt | nt | 100
CN(CCO)c1ccc2c(c1)Oc1ccccc1CN(Cc1cn(Cc3ccccc3C(F)(F)F)nn1)S2(=O)=O | nt | nt | nt | 11 | nt
CCCn1nc([N+](=O)[O-])c(C(C#N)c2nc3ccccc3o2)c(Cl)c1=O (configuration not stated) | 5 | -14 | 3 | 19 | 9
c1cncc(-c2ccc3ncnc(NCc4ccc5c(c4)OCO5)c3c2)c1 | nt | 2 | -3 | 9 | 8
SMILES | RecA intein inh | FBA Mtb inh | GDH-TPI counter | CCHFV vOTU inh | Mtb bLac sens
CN(C)c1ccc(C(=O)Nc2nnc(C3=COCCO3)o2)cc1 | 1 | 3 | 41* | -9 | 90
COc1ccc2c(c1)CCCN2C(=O)C1CCCN(S(=O)(=O)c2cc(OC)ccc2OC)C1 (configuration not stated) | nt | nt | nt | -3 | nt
CN(C)c1ccc(C2/C(=C(/O)c3ccccc3)C(=O)C(=O)N2CCCC(=O)O)cc1 (configuration not stated) | -8 | -2 | 31* | 2 | -5
COCCn1cc(C(=O)N2CCC(C)CC2)c2c3ccccc3n(C)c2c1=O | 1 | 43* | -3 | -47 | 0
N#CCC[C@H]1CC[C@]2(CCCN(C(=O)c3ccco3)C2)O1 | nt | nt | nt | 2 | nt
O=C(CC(c1cccs1)S(=O)(=O)c1ccccc1)c1ccc(F)cc1 (configuration not stated) | -1 | -3 | 4 | -4 | 11
COc1ccccc1NC(=O)c1c(NC(=O)CCC(=O)O)sc2c1CCCCC2 | -2 | 10 | 31* | 16 | -4
O=C1CN(C(=O)COC(=O)c2ccccc2NCc2ccco2)c2ccccc2N1 | 1 | 61* | 14 | -45 | -1
COc1ccc(/C=C/C(=O)Nc2cccc(S(=O)(=O)NC3=NCCCCC3)c2)cc1 | 1 | 6 | 51* | -2 | -3
C/C(=N/NC(=O)c1ccco1)c1ccc(Br)s1 | 0 | -1 | 43* | 2 | 3
CC(C)c1ccc(-c2nc3c([nH]2)c(=O)n(C)c(=O)n3C)cc1 | -1 | 3 | 0 | 6 | 3
O=C(O)CC(c1cccc(O)c1)N1Cc2ccccc2C1=O (configuration not stated) | 0 | -4 | -4 | -11 | -5
Cc1ccc(/C=N/NC(=O)c2nnn(-c3nonc3N)c2CSc2ccccc2)o1 | 0 | 1 | 40* | -4 | -2
Cc1cc2c3c(c1)C1(C(=O)N3C(C)(C)CC2C)C(C#N)=C(N)Oc2n[nH]c(C)c21 (configuration not stated) | 8 | 0 | 1 | 1 | 13
CC(=O)Nc1ccccc1 | nt | -1 | -6 | -5 | -4
CCOc1cc2c(cc1/C=C(/C#N)c1ccc(C(=O)O)cc1)OCO2 | -1 | -4 | 2 | 18 | 2
COc1cc2cc(Oc3ccc4ccc(=O)oc4c3)c(=O)oc2cc1OC1OC(COC(=O)CC(C)(O)CC(=O)O)C(O)C(O)C1O (configuration not stated) | 3 | 26 | 32* | -25 | -5
COc1cc(C(=O)NCC(=O)N/N=C/c2cccc(OC(=O)c3ccco3)c2)cc(OC)c1OC | 39* | 0 | 0 | 3 | -1
CC(C)CNC(=O)OCc1cn(Cc2ccc(F)cc2F)nn1 | nt | nt | nt | 1 | nt
COC(=O)N1Cc2ccnnc2CC1c1ccccc1-c1ccccc1 (configuration not stated) | nt | nt | nt | -3 | nt
COc1cc(OC)c(OC)cc1/C=N/NC(=O)CCc1c(C)n[nH]c1C | -4 | 22 | 56* | -13 | 1
Cc1c(N2C(=O)/C(=C/c3ccccc3)SC2=S)c(=O)n(-c2ccccc2)n1C | 7 | 0 | 38* | 17 | 2
O=C(Oc1cccc(OC(=O)c2ccco2)c1)c1ccco1 | 49* | 0 | -6 | 7 | 24
O=C(OC12CCCN(C1)/C(=C/c1ccccc1)C2)C1CCCCC1 (configuration not stated) | nt | nt | nt | 11 | nt
CCN(CC)C(=O)CSc1nc2cc(OC)c(OC)cc2c(=O)n1Cc1ccc(Cl)cc1 | 6 | 27* | -5 | -5 | 7
SMILES | RecA intein inh | FBA Mtb inh | GDH-TPI counter | CCHFV vOTU inh | Mtb bLac sens
CCn1c(C)nc2cc(C(=O)N/N=C/c3ccc(N4CCOCC4)cc3)ccc21 | -1 | 4 | 34* | 15 | 2
COc1ccc2[nH]c(=O)cc(C(=O)O)c2c1 | 0 | 15 | 7 | -37 | -2
COc1ccc(/C=C(\NC(=O)c2ccccc2)C(=O)N/N=C/c2ccncc2)cc1 | 5 | 0 | 49* | 14 | -1
Cc1csc(NC(=O)c2cc3c(s2)CCC3)n1 | -2 | 0 | 7 | 11 | 39
N#Cc1nc(-c2cccs2)oc1NCc1ccccc1Cl | 6 | 158* | 25 | -106 | 74
CCCn1c(=N)c(C#N)cc2c(=O)n3cccc(C)c3nc21 | -121 | nt | nt | nt | 0
